Data taken from PubChem BioAssay (EPA / NIEHS).
Calls of active or inactive are those of the source. The calls were made as follows: active = hit-call score of the fitted dose curve at least 0.9, where 1 is the maximum; inactive = score below 0.9.

Assays:
Conditions in all cases: mRNA level, 48 h; actives raise or lower the signal
[1] = read-out: Cytochrome P450 (CYP24A1), CYP24A1 (gene 1591); test: LTEA_HepaRG_CYP24A1: Life Technologies and Expression Analysis (LTEA) Assay for Cytochrome P450 (CYP24A1) using HepaRG (AID 2283478)
Summary of the method: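 mRNA of CYP24A1 quantified by TaqMan qRT-PCR (ACTB/GAPDH/POLR2A normalization) after 48 h chemical exposure of HepaRG cells, top concentration 100 uM, half-log steps, 0.5% DMSO vehicle, duplicates. Curves fitted bidirectionally against DMSO baseline.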

[2] = read-out: Cytochrome P450 (CYP1A2), CYP1A2 (gene 1544); test: LTEA_HepaRG_CYP1A2: Life Technologies and Expression Analysis (LTEA) Assay for Cytochrome P450 (CYP1A2) using HepaRG (AID 2283479)
Summary of the method: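 CYP1A2 transcript measured by TaqMan qRT-PCR against three housekeeping genes after 48-hour chemical exposure of HepaRG cells. Eight-point half-log series topping at 100 uM in 0.5% DMSO, duplicates; gain or loss fitted relative to vehicle.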

[3] = read-out: cysteine-aspartic acid protease (CASP8), CASP8 (gene 841); test: LTEA_HepaRG_CASP8: Life Technologies and Expression Analysis (LTEA) Assay for cysteine-aspartic acid protease (CASP8) using HepaRG (AID 2283480)
Summary of the method: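 CASP8 transcript measured by TaqMan qRT-PCR with ACTB/GAPDH/POLR2A normalization, after 48 h chemical exposure of HepaRG cells in serum-free induction medium. Eight concentrations, top 100 uM, half-log steps, 0.5% DMSO vehicle; fits in both directions versus DMSO.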

[4] = read-out: Cytochrome P450 (CYP2B6), CYP2B6 (gene 1555); test: LTEA_HepaRG_CYP2B6: Life Technologies and Expression Analysis (LTEA) Assay for Cytochrome P450 (CYP2B6) using HepaRG (AID 2283481)
Summary of the method: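 CYP2B6 transcript level quantified by qRT-PCR against three housekeeping genes, fitted bidirectionally relative to DMSO. HepaRG cultures received chemicals for 48 h, 8-point half-log series from 100 uM in 0.5% DMSO, duplicate wells, serum-free induction medium.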

[5] = read-out: Cytochrome P450 2C19 (Homo sapiens) (UniProt P33261); test: LTEA_HepaRG_CYP2C19: Life Technologies and Expression Analysis (LTEA) Assay for CYP2C19 using HepaRG (AID 2283482)
Summary of the method: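 CYP2C19 transcript levels by qRT-PCR, normalized to three housekeeping genes, in HepaRG cells after 48 h chemical exposure. Eight-point half-log series topping at 100 uM, 0.5% DMSO vehicle. Increases and decreases both fitted against DMSO.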

CYP2C8 (gene 1558) = test: LTEA_HepaRG_CYP2C8: Life Technologies and Expression Analysis (LTEA) Assay for CYP2C8 using HepaRG (AID 2283483)
Summary of the method: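 CYP2C8 expression measured by TaqMan qRT-PCR and normalized to three housekeeping genes. HepaRG cultures were treated for 48 h with an eight-point half-log series topping at 100 uM, vehicle 0.5% DMSO, duplicates; fitted both directions against DMSO.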

CYP2C9 (gene 1559) = test: LTEA_HepaRG_CYP2C9: Life Technologies and Expression Analysis (LTEA) Assay for CYP2C9 using HepaRG (AID 2283484)
Summary of the method: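 CYP2C9 transcript level, quantified by TaqMan qRT-PCR against three housekeeping genes, was fitted bidirectionally relative to 0.5% DMSO. HepaRG cultures were treated 48 h, in duplicate, at eight half-log concentrations topping at 100 uM.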

CYP2E1 (gene 1571) = test: LTEA_HepaRG_CYP2E1: Life Technologies and Expression Analysis (LTEA) Assay for CYP2E1 using HepaRG (AID 2283485)
Summary of the method: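 Readout is qRT-PCR of CYP2E1 mRNA, normalized to three housekeeping genes and fitted bidirectionally against 0.5% DMSO. HepaRG cells were dosed 48 h at eight concentrations, highest 100 uM with half-log dilutions.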

CYP4A11 (gene 1579) = test: LTEA_HepaRG_CYP4A11: Life Technologies and Expression Analysis (LTEA) Assay for CYP4A11 using HepaRG (AID 2283486)
Summary of the method: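 Readout is CYP4A11 transcript level by qRT-PCR, normalized to three housekeeping genes and fitted bidirectionally against 0.5% DMSO. Human HepaRG cells were treated 48 h, in duplicate, with an 8-point half-log series topping at 100 uM.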

[6] = read-out: Cytochrome P450 3A4 (Homo sapiens) (UniProt P08684); test: LTEA_HepaRG_CYP3A4: Life Technologies and Expression Analysis (LTEA) Assay for CYP3A4 using HepaRG (AID 2283487)
Summary of the method: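 Differentiated HepaRG cells in serum-free induction medium exposed in duplicate for 48 h to 8 half-log concentrations up to 100 uM in 0.5% DMSO. CYP3A4 mRNA measured by qRT-PCR normalized to ACTB, GAPDH and POLR2A; bidirectional fit versus DMSO.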

[7] = read-out: DNA damage-inducible transcript 3 (DDIT3), DDIT3 (gene 1649); test: LTEA_HepaRG_DDIT3: Life Technologies and Expression Analysis (LTEA) Assay for DNA damage-inducible transcript 3 (DDIT3) using HepaRG (AID 2283488)
Summary of the method: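 Cells are human HepaRG liver cells treated for 48 h with eight half-log concentrations up to 100 uM in 0.5% DMSO. Transcript levels come from qRT-PCR normalized to three housekeeping genes, with activity fitted in both directions relative to vehicle.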

[8] = read-out: Pro-epidermal growth factor (Homo sapiens) (UniProt P01133); test: LTEA_HepaRG_EGF: Life Technologies and Expression Analysis (LTEA) Assay for Epidermal growth factor (EGF) using HepaRG (AID 2283489)
Summary of the method: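 EGF transcript measured by Fluidigm TaqMan qRT-PCR with three housekeeping genes for normalization, 48 h after dosing HepaRG cultures in duplicate (top 100 uM, half-log steps, 0.5% DMSO vehicle). Gain or loss relative to DMSO fitted.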

[9] = read-out: Early growth response protein 1 (EGR1) transcription factor, EGR1 (gene 1958); test: LTEA_HepaRG_EGR1: Life Technologies and Expression Analysis (LTEA) Assay for Early growth response protein 1 (EGR1) transcription factor using HepaRG (AID 2283490)
Summary of the method: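 EGR1 transcript levels quantified by qRT-PCR (Fluidigm arrays) against three housekeeping genes after 48 h chemical exposure of HepaRG cells. Eight-point half-log series topping at 100 uM, 0.5% DMSO vehicle, analyzed for gain or loss.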

[10] = read-out: Ezrin (EZR), EZR (gene 7430); test: LTEA_HepaRG_EZR: Life Technologies and Expression Analysis (LTEA) Assay for Ezrin (EZR) using HepaRG (AID 2283491)
Summary of the method: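 Differentiated human HepaRG cells, 48 h after plating, were exposed in serum-free induction medium for 48 hours to eight half-log concentrations up to 100 uM in 0.5% DMSO. EZR mRNA was measured by TaqMan qRT-PCR, normalized to ACTB, GAPDH and POLR2A, and fitted bidirectionally against DMSO.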

CYP3A5 (gene 1577) = test: LTEA_HepaRG_CYP3A5: Life Technologies and Expression Analysis (LTEA) Assay for CYP3A5 using HepaRG (AID 2283493)
Summary of the method: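 Human HepaRG hepatic cells receive 48 h chemical treatment at eight concentrations (half-log steps from 100 uM) in 0.5% DMSO. Expression of CYP3A5 is quantified by Fluidigm qRT-PCR and normalized to three reference genes.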

[11] = read-out: Fatty Acid-Binding Protein 1 (FABP1), FABP1 (gene 2168); test: LTEA_HepaRG_FABP1: Life Technologies and Expression Analysis (LTEA) Assay for Fatty Acid-Binding Protein 1 (FABP1) using HepaRG (AID 2283494)
Summary of the method: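 FABP1 expression by TaqMan qRT-PCR, normalised to three housekeeping genes, in HepaRG cells after 48 h chemical treatment. Eight-point half-log series topping at 100 uM in 0.5% DMSO, duplicates; gain or loss fitted relative to vehicle.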

[12] = read-out: Cytochrome P450 7A1 (Homo sapiens) (UniProt P22680); test: LTEA_HepaRG_CYP7A1: Life Technologies and Expression Analysis (LTEA) Assay for Cytochrome P450 7A1 (CYP7A1) using HepaRG (AID 2283496)
Summary of the method: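 HepaRG, 48 h exposure, 8-pt half-log series from 100 uM, 0.5% DMSO vehicle, duplicates. Readout: TaqMan qRT-PCR mRNA vs three housekeeping genes; bidirectional curve fit against DMSO baseline.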

[13] = read-out: Glutathione S-Transferase (GSTA2), GSTA2 (gene 2939); test: LTEA_HepaRG_GSTA2: Life Technologies and Expression Analysis (LTEA) Assay for Glutathione S-Transferase (GSTA2) using HepaRG (AID 2283497)
Summary of the method: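 GSTA2 transcript levels came from Fluidigm TaqMan qRT-PCR normalized to three housekeeping genes, fitted in both directions against DMSO. HepaRG cultures received chemicals for 48 h in serum-free induction medium (0.5% DMSO), 8 half-log concentrations up to 100 uM, duplicate.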

[14] = read-out: Cytochrome P450 3A7 (Homo sapiens) (UniProt P24462); test: LTEA_HepaRG_CYP3A7: Life Technologies and Expression Analysis (LTEA) Assay for CYP3A7 using HepaRG (AID 2283492)
Summary of the method: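 CYP3A7 transcript measured by qRT-PCR (ACTB, GAPDH, POLR2A normalization) after 48 h chemical exposure of HepaRG cells in duplicate. Eight half-log concentrations, maximum 100 uM, 0.5% DMSO vehicle; bidirectional curve fitting against DMSO baseline.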

[15] = read-out: Cytochrome P450 4A22 (Homo sapiens) (UniProt Q5TCH4); test: LTEA_HepaRG_CYP4A22: Life Technologies and Expression Analysis (LTEA) Assay for Cytochrome P450 4A22 (CYP4A22) using HepaRG (AID 2283495)
Summary of the method: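 Gene expression measured by qRT-PCR against three housekeeping genes (ACTB, GAPDH, POLR2A), with gain or loss fitted relative to 0.5% DMSO vehicle. HepaRG cultures received 48 h chemical treatment, top concentration 100 uM, half-log steps, duplicate wells.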

Sequence of Cytochrome P450 3A4 (Homo sapiens) (P08684 whole entry, looked up): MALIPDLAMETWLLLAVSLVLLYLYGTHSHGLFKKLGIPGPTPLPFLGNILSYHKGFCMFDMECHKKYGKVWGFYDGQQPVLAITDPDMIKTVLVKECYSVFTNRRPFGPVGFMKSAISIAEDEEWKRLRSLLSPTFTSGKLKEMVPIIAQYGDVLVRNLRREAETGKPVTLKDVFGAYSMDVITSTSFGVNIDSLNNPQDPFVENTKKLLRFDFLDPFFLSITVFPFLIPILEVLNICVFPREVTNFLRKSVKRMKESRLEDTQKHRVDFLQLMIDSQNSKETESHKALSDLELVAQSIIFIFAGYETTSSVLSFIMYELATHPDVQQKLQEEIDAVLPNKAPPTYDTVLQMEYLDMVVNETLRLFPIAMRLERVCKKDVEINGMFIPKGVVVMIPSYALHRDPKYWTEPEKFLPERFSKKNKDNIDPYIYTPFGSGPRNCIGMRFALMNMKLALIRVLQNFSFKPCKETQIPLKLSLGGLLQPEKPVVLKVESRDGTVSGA
Sequence of Cytochrome P450 2C19 (Homo sapiens) (P33261 whole entry, looked up): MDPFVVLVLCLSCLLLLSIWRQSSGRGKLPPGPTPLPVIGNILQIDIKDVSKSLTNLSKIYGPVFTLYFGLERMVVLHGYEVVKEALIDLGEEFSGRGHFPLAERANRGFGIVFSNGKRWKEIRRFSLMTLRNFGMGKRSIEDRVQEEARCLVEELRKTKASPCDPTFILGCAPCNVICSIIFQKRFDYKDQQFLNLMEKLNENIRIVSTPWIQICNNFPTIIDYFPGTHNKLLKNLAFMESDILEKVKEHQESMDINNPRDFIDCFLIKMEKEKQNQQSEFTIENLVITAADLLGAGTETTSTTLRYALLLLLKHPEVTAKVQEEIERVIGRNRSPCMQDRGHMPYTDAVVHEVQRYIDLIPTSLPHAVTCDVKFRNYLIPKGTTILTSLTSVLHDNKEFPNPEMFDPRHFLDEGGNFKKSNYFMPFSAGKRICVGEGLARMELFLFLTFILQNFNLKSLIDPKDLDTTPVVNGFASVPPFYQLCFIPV
Sequence of Cytochrome P450 3A7 (Homo sapiens) (P24462 whole entry, looked up): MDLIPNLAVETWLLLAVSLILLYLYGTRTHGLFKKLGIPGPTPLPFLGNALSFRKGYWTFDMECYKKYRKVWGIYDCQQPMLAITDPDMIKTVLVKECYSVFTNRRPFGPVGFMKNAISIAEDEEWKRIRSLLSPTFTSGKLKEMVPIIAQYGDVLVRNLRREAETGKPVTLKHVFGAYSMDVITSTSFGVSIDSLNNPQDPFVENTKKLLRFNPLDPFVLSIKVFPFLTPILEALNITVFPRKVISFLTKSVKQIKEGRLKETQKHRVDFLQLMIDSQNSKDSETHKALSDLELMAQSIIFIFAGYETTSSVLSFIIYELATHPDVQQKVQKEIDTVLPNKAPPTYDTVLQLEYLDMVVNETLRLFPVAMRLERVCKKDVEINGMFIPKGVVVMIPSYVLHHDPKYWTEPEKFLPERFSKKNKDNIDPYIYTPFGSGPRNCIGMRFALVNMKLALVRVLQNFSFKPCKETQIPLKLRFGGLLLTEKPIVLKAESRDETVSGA

## CC(=O)OC/C=C(\C)CCC=C(C)C
[1]
  outcome: inactive
[2]
  outcome: inactive
[3]
  outcome: inactive
[4]
  outcome: inactive
[5]
  outcome: inactive
CYP2C8 (gene 1558)
  outcome: inactive
CYP2C9 (gene 1559)
  outcome: inactive
CYP2E1 (gene 1571)
  outcome: inactive
CYP4A11 (gene 1579)
  outcome: inactive
[6]
  outcome: inactive
[7]
  outcome: inactive
[8]
  outcome: inactive
[9]
  outcome: inactive
[10]
  outcome: inactive
CYP3A5 (gene 1577)
  outcome: inactive
[11]
  outcome: inactive
[12]
  outcome: inactive
[13]
  outcome: inactive

## Cc1nc(C)nc(N2C[C@@H](C)N(c3ccnc([C@@H](C)O)n3)[C@@H](C)C2)n1
[1]
  outcome: inactive
[2]
  outcome: inactive
[3]
  outcome: inactive
[4]
  outcome: inactive
[5]
  outcome: inactive
CYP2C8 (gene 1558)
  outcome: inactive
CYP2C9 (gene 1559)
  AC50: 25 µM (active)
CYP4A11 (gene 1579)
  AC50: 9.39 µM (active)
[6]
  outcome: inactive
[7]
  outcome: inactive
[9]
  outcome: inactive
[10]
  outcome: inactive
CYP3A5 (gene 1577)
  outcome: inactive
[11]
  outcome: inactive
[12]
  outcome: inactive
[13]
  AC50: 25 µM (active)

## CC1=C(/C=C/C(C)=C/C=C/C(C)=C/CO)C(C)(C)CCC1
[1]
  outcome: inactive
[2]
  outcome: inactive
[3]
  outcome: inactive
[4]
  AC50: 26.7 µM (active)
[5]
  AC50: 43.5 µM (active)
CYP2C8 (gene 1558)
  AC50: 52.2 µM (active)
CYP2C9 (gene 1559)
  outcome: inactive
CYP4A11 (gene 1579)
  AC50: 15.5 µM (active)
[6]
  AC50: 23.6 µM (active)
[7]
  outcome: inactive
[8]
  AC50: 52.2 µM (active)
[9]
  outcome: inactive
[10]
  outcome: inactive
[14]
  outcome: inactive
CYP3A5 (gene 1577)
  outcome: inactive
[11]
  AC50: 26.3 µM (active)
[15]
  AC50: 22.2 µM (active)
[12]
  AC50: 21.9 µM (active)
[13]
  AC50: 52.2 µM (active)
